Records with an inconclusive call do not appear. Active and inactive are the calls of the source. Unless noted, calls come from the whole dose curve.
Experiments:
[1] = Nuclear factor erythroid 2-related factor 2/antioxidant responsive element (Nrf2/ARE) small molecule agonists: qHTS cell viability counter screen in human keratinocytes (AID 1919968; active = well fitted cell-killing curve with a large enough effect in the repeat runs; note: nearly all actives have a fitted effect of over 55% in size; note: potency is the fitted concentration of half-maximal effect)
Outline: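 Cells of the KeratinoSens line were plated at 1,500 per well and left for 5 h before compound transfer from DMSO stocks. After a 23 h incubation (37 C, 5% CO2), CellTiter-Fluor was added. Signal was taken as fluorescence intensity 1 h later.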

[2] = Nuclear factor erythroid 2-related factor 2/antioxidant responsive element (Nrf2/ARE) small molecule agonists: luciferase reporter gene qHTS assay in human keratinocytes (AID 1919969); note: nearly all actives have a fitted effect of over 35% in size; note: potency is the fitted concentration of half-maximal effect
[3] = biological target: Gonadotropin-releasing hormone receptor (Homo sapiens) (UniProt P30968); experiment: Human gonadotropin-releasing hormone receptor (GnRHR) small molecule agonists, calcium flux assay in GnRHR-HEK293 cells (AID 1920063); note: nearly all actives have a fitted effect of over 35% in size
Gonadotropin-releasing hormone receptor (Homo sapiens), sequence (P30968 whole entry, looked up): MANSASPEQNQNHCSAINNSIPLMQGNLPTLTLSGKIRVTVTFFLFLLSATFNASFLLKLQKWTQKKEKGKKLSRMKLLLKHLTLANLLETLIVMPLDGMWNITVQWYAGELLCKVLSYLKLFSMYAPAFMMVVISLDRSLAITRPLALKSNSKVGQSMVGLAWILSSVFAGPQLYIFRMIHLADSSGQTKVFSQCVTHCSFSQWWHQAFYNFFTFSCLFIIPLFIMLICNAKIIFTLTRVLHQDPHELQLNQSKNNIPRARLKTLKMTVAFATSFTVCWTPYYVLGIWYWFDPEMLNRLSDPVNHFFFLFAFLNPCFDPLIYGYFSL
Outline: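 Compounds dissolved in DMSO are pin-transferred onto dye-loaded GnRHR-HEK293 cells, which were seeded 18 h before at 37 C/5% CO2. Calcium signal is read as fluorescence intensity at 1 s intervals for 3 min.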

[4] = G protein-coupled receptor (GPCR) small molecule agonists, calcium flux assay: HEK293 wild type cell line counter screen (AID 1920065)
Outline: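 Tox21 10K compounds, 15 concentrations each in triplicate, pin-transferred in DMSO onto dye-loaded cells; kinetic read at 480/540 nm for 3 min, 1 s intervals.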

[5] = p53 small molecule agonists, cell-based qHTS assay with human liver microsomes (AID 1963577)
Outline: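 Compounds act here after metabolic activation: human liver microsomes and NADPH, both at 0.5 mg/mL final, were co-added to p53RE-bla cells. Incubation ran 16 h at 37 C, followed by LiveBLAzer detection.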

[6] = p53 small molecule agonists, cell-based qHTS assay with rat liver microsomes (AID 1963578)
Outline: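 Read-out is beta-lactamase reporter fluorescence (LiveBLAzer, 2 h, room temperature, dark) in p53RE-bla cells treated 16 h at 37 C with compound, rat liver microsomes and NADPH, both 0.5 mg/mL final.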

[7] = p53 small molecule agonists, cell-based qHTS assay with human liver microsomes: qHTS cell viability counter screen (AID 1963579); note: nearly all actives have a fitted effect of over 45% in size
Outline: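 Cells carrying the p53 response-element beta-lactamase reporter are treated for 16 h at 37 C with test compounds in the presence of human liver microsomes and NADPH (both 0.5 mg/mL final); ATP-based CellTiter-Glo luminescence then reports viability.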

[8] = p53 small molecule agonists, cell-based qHTS assay with rat liver microsomes: qHTS cell viability counter screen (AID 1963580); note: nearly all actives have a fitted effect of over 45% in size
Outline: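 Cytotoxicity counter screen: intracellular ATP measured by CellTiter-Glo luminescence in the same wells as the beta-lactamase reporter read, on HCT-116 p53RE-bla cells exposed 16 h at 37 C to compounds with rat liver microsomes and NADPH, each 0.5 mg/mL final.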

[9] = p53 small molecule agonists, cell-based qHTS assay: qHTS cell viability counter screen (AID 1963581); note: nearly all actives have a fitted effect of over 45% in size
Outline: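 ATP content measured by luminescence in HCT-116 p53RE-bla cells treated 16 h at 37 C, same wells as the reporter screen.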

[10] = biological target: 5-hydroxytryptamine receptor 2A (Homo sapiens) (UniProt P28223); experiment: 5-hydroxytryptamine receptor 2A (HTR2A) small molecule antagonists, cell-based qHTS assay (AID 1963586); note: nearly all actives have a fitted effect of over 45% in size
5-hydroxytryptamine receptor 2A (Homo sapiens), sequence (P28223 whole entry, looked up): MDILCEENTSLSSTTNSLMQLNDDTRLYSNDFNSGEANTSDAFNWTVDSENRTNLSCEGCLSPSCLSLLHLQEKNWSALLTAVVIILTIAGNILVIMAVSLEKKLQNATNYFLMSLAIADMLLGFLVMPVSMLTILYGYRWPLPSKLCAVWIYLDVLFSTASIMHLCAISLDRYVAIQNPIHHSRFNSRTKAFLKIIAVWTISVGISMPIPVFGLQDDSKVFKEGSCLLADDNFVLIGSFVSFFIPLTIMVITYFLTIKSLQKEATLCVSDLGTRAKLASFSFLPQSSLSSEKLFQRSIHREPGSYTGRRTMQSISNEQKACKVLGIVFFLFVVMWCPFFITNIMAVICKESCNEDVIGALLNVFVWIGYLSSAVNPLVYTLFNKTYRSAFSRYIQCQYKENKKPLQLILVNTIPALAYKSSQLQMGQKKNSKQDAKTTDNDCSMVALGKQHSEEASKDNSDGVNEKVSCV
Outline: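 CHO cells stably expressing human HTR2A were plated for 18 h at 37 C, then loaded with calcium dye for 1 h. Compounds were preincubated 5 min at room temperature before DOI (4 nM solution) was added. Kinetic fluorescence was read for 3 min.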

[11] = biological target: 5-hydroxytryptamine receptor 2A (Homo sapiens) (UniProt P28223); experiment: 5-hydroxytryptamine receptor 2A (HTR2A) small molecule agonists, cell-based qHTS assay (AID 1963587); note: nearly all actives have a fitted effect of over 30% in size; note: potency is the fitted concentration of half-maximal effect
Outline: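 CHO cells stably expressing human HTR2A, plated 18 h, loaded with calcium dye 1 h at 37 C. Agonist mode: compounds added and intracellular calcium fluorescence recorded kinetically for 2 min at 1 sec intervals.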

[12] = biological target: Muscarinic acetylcholine receptor M1 (Homo sapiens) (UniProt P11229); experiment: Cholinergic receptor muscarinic 1 (CHRM1) small molecule agonists, cell-based qHTS assay (AID 1963589); note: nearly all actives have a fitted effect of over 35% in size
Muscarinic acetylcholine receptor M1 (Homo sapiens), sequence (P11229 whole entry, looked up): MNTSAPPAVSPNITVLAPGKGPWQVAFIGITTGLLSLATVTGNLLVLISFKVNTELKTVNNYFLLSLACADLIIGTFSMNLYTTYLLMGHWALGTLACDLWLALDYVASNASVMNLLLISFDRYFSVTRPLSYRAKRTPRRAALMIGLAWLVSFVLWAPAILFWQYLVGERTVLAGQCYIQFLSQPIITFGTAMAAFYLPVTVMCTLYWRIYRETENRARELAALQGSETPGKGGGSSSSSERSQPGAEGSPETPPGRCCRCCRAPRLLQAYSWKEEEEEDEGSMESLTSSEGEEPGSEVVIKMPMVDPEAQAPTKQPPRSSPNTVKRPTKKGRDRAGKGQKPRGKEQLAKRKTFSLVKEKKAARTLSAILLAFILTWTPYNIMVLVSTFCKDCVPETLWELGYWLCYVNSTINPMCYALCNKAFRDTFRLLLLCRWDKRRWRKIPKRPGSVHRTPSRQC
Outline: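 Homogeneous fluorescence calcium flux, agonist mode. Human M1-expressing CHO cells; compound dosed at 15 concentrations, three independent runs; signal sampled every 1 sec.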

[13] = cAMP Responsive Elements (CRE) small molecule agonists, cell-based qHTS assay (AID 1963590)
Outline: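 HEK 293T cells stably bearing CRE-bla were plated at 2,000 cells per well and rested 18 h. Compounds, positive controls or DMSO were added for 3 h at 37 C. LiveBLAzer B/G substrate was then loaded for 2 h at room temperature.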

[14] = cAMP Responsive Elements (CRE) small molecule antagonists, cell-based qHTS assay (AID 1963591; active = well fitted inhibition curve with a large enough effect in the signal ratio in the repeat runs, not every such curve was filed as active; the % refers to the signal ratio)
Outline: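 First, CRE-bla HEK293T cells settled 18 h at 37 C. Next, compound and 0.25 uM final NKH477 were applied for 3 h. Last, LiveBLAzer B/G substrate was loaded for 2 h at room temperature.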

[15] = biological target: Beta-2 adrenergic receptor (Homo sapiens) (UniProt P07550); experiment: Adrenergic beta2 receptor (ADRB2) small molecule antagonists, cell-based qHTS assay (AID 1963592); note: series mostly up to about 92 µM; nearly all actives have a fitted effect of over 50% in size
Beta-2 adrenergic receptor (Homo sapiens), sequence (P07550 whole entry, looked up): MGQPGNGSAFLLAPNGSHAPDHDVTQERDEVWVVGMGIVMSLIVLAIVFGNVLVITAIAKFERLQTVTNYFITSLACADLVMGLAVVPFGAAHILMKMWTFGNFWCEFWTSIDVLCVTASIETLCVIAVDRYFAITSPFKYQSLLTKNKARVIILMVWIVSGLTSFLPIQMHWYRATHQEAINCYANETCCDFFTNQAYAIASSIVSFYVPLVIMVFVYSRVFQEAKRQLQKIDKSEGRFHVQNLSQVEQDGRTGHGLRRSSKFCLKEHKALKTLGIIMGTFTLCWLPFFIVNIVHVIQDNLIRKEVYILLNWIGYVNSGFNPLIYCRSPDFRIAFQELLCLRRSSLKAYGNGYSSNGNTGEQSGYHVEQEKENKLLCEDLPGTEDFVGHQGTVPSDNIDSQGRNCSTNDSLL
Outline: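 Assay format: CHO-ADRB2 cells, 18-20hr seeding at 37C/5% CO2, then compound plus 1nM isoproterenol agonist mix for 0.5hr RT. Homogeneous time-resolved fluorescence cAMP detection after 1hr, expressed as 665/615 nm ratio.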

[16] = biological target: Beta-2 adrenergic receptor (Homo sapiens) (UniProt P07550); experiment: Adrenergic beta2 receptor (ADRB2) small molecule agonists, cell-based qHTS assay (AID 1963593);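 note: CHO cells stably overexpressing human ADRB2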
Outline: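 CHO cells stably over-expressing ADRB2 were plated overnight at 37C, then dosed with compounds plus a stimulation mix containing 100uM IBMX and 25uM Ro-20-1724 for 0.5hr at room temperature. cAMP was measured by HTRF competition, 1hr.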

[17] = biological target: D(2) dopamine receptor (Homo sapiens) (UniProt P14416); experiment: Dopamine D2 receptor (DRD2) small molecule agonists, cell-based qHTS assay (AID 1963594); note: nearly all actives have a fitted effect of over 35% in size
D(2) dopamine receptor (Homo sapiens), sequence (P14416 whole entry, looked up): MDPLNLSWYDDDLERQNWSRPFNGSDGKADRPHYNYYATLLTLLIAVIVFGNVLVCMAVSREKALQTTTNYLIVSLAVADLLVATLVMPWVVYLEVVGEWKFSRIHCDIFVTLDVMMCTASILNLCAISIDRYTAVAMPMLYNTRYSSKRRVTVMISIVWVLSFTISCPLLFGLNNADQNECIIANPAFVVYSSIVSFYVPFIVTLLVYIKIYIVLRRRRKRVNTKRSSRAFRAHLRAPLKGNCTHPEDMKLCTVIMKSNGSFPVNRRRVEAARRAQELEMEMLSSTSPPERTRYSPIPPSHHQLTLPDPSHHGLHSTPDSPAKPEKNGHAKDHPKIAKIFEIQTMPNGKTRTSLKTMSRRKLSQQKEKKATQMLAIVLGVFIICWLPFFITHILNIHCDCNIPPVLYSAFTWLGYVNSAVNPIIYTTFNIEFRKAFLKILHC
Outline: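 HEK293 cells stably expressing human DRD2, pre-treated with PDE inhibitor Ro20-1724 (0.1 mM final) and compound 10 min at room temperature, then stimulated with NKH477 (200nM […]) for 30 min. cAMP read by HTRF (665/620 nm).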

[18] = biological target: D(2) dopamine receptor (Homo sapiens) (UniProt P14416); experiment: Dopamine D2 receptor (DRD2) small molecule antagonists, cell-based qHTS assay (AID 1963595; active = well fitted inhibition curve with a large enough effect in the signal ratio in the repeat runs, with a control signal flat; the % refers to the signal ratio)
Outline: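 Human DRD2 antagonist qHTS measuring cAMP by HTRF. The cells are exposed to compound for 10 min, then to NKH477 (200 nM) and quinpirole (12 nM) for 30 min at RT, with Ro20-1724 (0.1 mM) present throughout.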

[19] = p53 small molecule agonists, cell-based qHTS assay (AID 1963582; active = well fitted activation curve with a large enough effect in the signal ratio in the repeat runs, not every such curve was filed as active; the % refers to the signal ratio)
Outline: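 16 h compound exposure (37 C) of p53 response element–bla cells, preceded by 5 h recovery at 37 C/5% CO2; read-out via LiveBLAzer B/G FRET substrate, 2 h RT, fluorescence intensity.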

[20] = biological target: Muscarinic acetylcholine receptor M1 (Homo sapiens) (UniProt P11229); experiment: Cholinergic receptor muscarinic 1 (CHRM1) small molecule antagonists, cell-based qHTS assay (AID 1963588); note: nearly all actives have a fitted effect of over 40% in size
Outline: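 Compounds were tested at 15 concentrations in three independent runs. Dye-loaded CHRM1-CHO cells were exposed 5 min at room temperature before stimulation by acetylcholine added at 50nM. Intracellular calcium was read kinetically on FDSS for 3 min.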
% is set by controls: 0 for no effect and ±100 for the full control effect.

N#C[C@@H]1CC(F)(F)CN1C(=O)CNC1CC2CCC(C1)N2c1ncccn1 (some centres undefined)
inactive: Potency [1] | Potency [2] | Potency [3] | outcome [4] | Potency [5] | Potency [6] | Potency [7] | Potency [8] | Potency [9] | Potency [10] | Potency [11] | Potency [12] | Potency [13] | Potency [14] | Potency [15] | Potency [16] | Potency [17] | Potency [18]

SC1CCCCC1
inactive: Potency [1] | Potency [2] | Potency [3] | outcome [4] | Potency [5] | Potency [6] | Potency [7] | Potency [8] | Potency [9] | Potency [19] | Potency [10] | Potency [11] | Potency [12] | Potency [13] | Potency [14] | Potency [15] | Potency [17] | Potency [18]

COC(=O)c1ccccc1Cl
inactive: Potency [1] | Potency [2] | Potency [3] | outcome [4] | Potency [5] | Potency [6] | Potency [7] | Potency [8] | Potency [9] | Potency [19] | Potency [10] | Potency [11] | Potency [20] | Potency [12] | Potency [13] | Potency [14] | Potency [15]

Cc1oc(-c2ccccc2)nc1CCC(=O)c1ccc(CC2SC(=O)NC2=O)cc1 (centres undefined)
inactive: Potency [1] | Potency [2] | Potency [3] | outcome [4] | Potency [5] | Potency [6] | Potency [7] | Potency [8] | Potency [9] | Potency [10] | Potency [11] | Potency [20] | Potency [12] | Potency [15] | Potency [17] | Potency [18]

C[C@@H](O)[C@H](N)C(=O)O
inactive: activity change, negative = cytotoxicity [1] 1.84% [at 19 µM] | activity, positive = activation [2] 1.15% [at 19 µM] | activity change [3] -1.37% [at 11.8 µM, active compounds read high] | activation [4] -0.289% [at 11.8 µM] | activation [5] 1.89% [at 13.5 µM] | activation [6] 3.27% [at 13.6 µM] | activity change, negative = cytotoxicity [7] 12.8% [at 13.5 µM] | activity change, negative = cytotoxicity [8] -1.12% [at 13.5 µM] | activity change, negative = cytotoxicity [9] 3.28% [at 13.5 µM] | activation [19] -0.75% [at 13.5 µM] | activation [11] 1.14% [at 15.9 µM] | activity, negative = inhibition [20] -1.65% [at 12.6 µM] | activation [12] -0.0423% [at 15.8 µM] | activity change, negative = inhibition [14] 5.26% [at 18.9 µM] | activity change, negative = inhibition [15] 2.52% [at 19 µM] | activation [17] 17.6% [at 19 µM] | activity change, negative = inhibition [18] -2.84% [at 18.9 µM]

O=[N+]([O-])c1ccc2[nH]ncc2c1
inactive: Potency [1] | Potency [2] | Potency [3] | outcome [4] | Potency [5] | Potency [6] | Potency [7] | Potency [8] | Potency [9] | Potency [19] | Potency [10] | Potency [20] | Potency [12] | Potency [14] | Potency [15] | Potency [18]

CC(C)NCCCC1(C(N)=O)c2ccccc2-c2ccccc21
inactive: Potency [1] | Potency [2] | Potency [3] | outcome [4] | Potency [5] | Potency [6] | Potency [7] | Potency [8] | Potency [9] | Potency [19] | Potency [11] | Potency [13] | Potency [14] | Potency [15] | Potency [16] | Potency [17] | Potency [18]

Cc1c(C)n(CCN(C)C)c2ccc(C(=O)OCCN(C)C)cc12
active: Potency [2] 29.8 µM
inactive: Potency [1] | Potency [3] | outcome [4] | Potency [5] | Potency [6] | Potency [7] | Potency [8] | Potency [9] | Potency [19] | Potency [10] | Potency [11] | Potency [12] | Potency [13] | Potency [15] | Potency [16] | Potency [17]

NNc1nc(-c2ccc([N+](=O)[O-])cc2)cs1
active: Potency [1] 30.6 µM | Potency [2] 30.6 µM
inactive: Potency [3] | outcome [4] | Potency [5] | Potency [6] | Potency [7] | Potency [8] | Potency [9] | Potency [10] | Potency [11] | Potency [20] | Potency [12] | Potency [16] | Potency [18]

COc1cc2c(cc1OC)CN(C(=O)[C@H](C)N[C@@H](CCc1ccccc1)C(=O)O)[C@H](C(=O)O)C2
inactive: Potency [1] | Potency [2] | Potency [3] | outcome [4] | Potency [5] | Potency [6] | Potency [7] | Potency [8] | Potency [9] | Potency [19] | Potency [11] | Potency [20] | Potency [12] | Potency [13] | Potency [14] | Potency [15] | Potency [17] | Potency [18]

Cc1nc2ccc(Cl)cc2[nH]1
inactive: Potency [1] | Potency [2] | Potency [3] | outcome [4] | Potency [5] | Potency [6] | Potency [7] | Potency [8] | Potency [9] | Potency [19] | Potency [10] | Potency [11] | Potency [20] | Potency [12] | Potency [13] | Potency [17] | Potency [18]

CCCCCCCCOCCCN
active: Potency [1] 68.6 µM | Potency [11] 24.5 µM
inactive: Potency [2] | Potency [3] | outcome [4] | Potency [5] | Potency [6] | Potency [7] | Potency [8] | Potency [9] | Potency [19] | Potency [20] | Potency [12] | Potency [13] | Potency [14] | Potency [15] | Potency [17]

Nc1nc(CC(=O)O)cs1
inactive: Potency [1] | Potency [2] | Potency [3] | outcome [4] | Potency [5] | Potency [6] | Potency [7] | Potency [8] | Potency [9] | Potency [19] | Potency [10] | Potency [11] | Potency [20] | Potency [12] | Potency [17] | Potency [18]

CC(C)NNC(=O)c1ccncc1
inactive: Potency [1] | Potency [2] | Potency [3] | outcome [4] | Potency [5] | Potency [6] | Potency [7] | Potency [8] | Potency [9] | Potency [19] | Potency [14] | Potency [15] | Potency [16] | Potency [17] | Potency [18]

Source: PubChem BioAssay (Tox21)
